# A selection: hits, their analogues and other compounds. The true share with any hit is near 1.6%.
# KCNQ2 enhance = KCNQ2 (rat) channel potentiation. O88943. CHO-K1 KCNQ2, FluxOR thallium flux fluorescence; stronger effect = higher value. B-score at 10 µM. actives 0.54% (n = 310,000). AID 2239;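 active means fluorescence ratio B-score at least 3 SD of library B-scores, with initial fluorescence B-score within 3 of them, cut at about 5.3 in these data; same plate scores as AID 2156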;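 further: B-score of peak minus minimum over baseline fluorescence ratio after K+ and Tl+ stimulus; positive B-score means potentiation of KCNQ2 with more thallium influx and brighter signal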
# KCNQ2 inh = inhibitors of rat KCNQ2 potassium channel; O88943; CHO-K1 KCNQ2, FluxOR thallium flux, 20 min; stronger effect = lower value; B-score at 10 µM; actives 1.1% (n = 310,000); AID 2156;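 active means fluorescence ratio B-score at most minus 3 library SDs, with starting brightness B-score within 2 library SDs, cut at about -5.5 in these data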
# Kir21 confirm = confirmation of mouse Kir2.1 potassium channel inhibitors | shares compounds with KCNQ2 enhance | Kir2.1-expressing cells, FluxOR thallium flux fluorescence; stronger effect = lower value | Tl flux remaining, % of negative control (stronger effect = lower value), % at 10 µM | actives 41% (n = 2,300) | AID 2032;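 active means Primary-screen hit whose thallium flux fell at least 3 control SD below untreated wells in both duplicates, with normal baseline fluorescence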
# Target sequence (P35561 whole entry, looked up): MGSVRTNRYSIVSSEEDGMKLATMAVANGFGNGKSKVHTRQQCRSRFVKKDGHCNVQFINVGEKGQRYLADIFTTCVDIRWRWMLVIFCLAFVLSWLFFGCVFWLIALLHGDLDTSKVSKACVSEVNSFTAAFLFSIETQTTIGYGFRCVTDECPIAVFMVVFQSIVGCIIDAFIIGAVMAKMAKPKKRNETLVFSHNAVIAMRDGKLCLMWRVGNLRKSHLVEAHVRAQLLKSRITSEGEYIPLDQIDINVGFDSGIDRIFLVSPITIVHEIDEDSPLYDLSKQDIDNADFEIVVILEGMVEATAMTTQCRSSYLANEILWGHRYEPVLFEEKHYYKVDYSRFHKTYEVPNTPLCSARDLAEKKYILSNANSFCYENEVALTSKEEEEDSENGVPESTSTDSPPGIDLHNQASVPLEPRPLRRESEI
# HEK293 Tl flux = parental HEK293 activity in Kir2.1 inhibitor counter-screen | shares compounds with KCNQ2 enhance | parental HEK293 cells, FluxOR thallium flux fluorescence; 0% = unstimulated blank wells | FluxOR signal as % of negative control (100 = no effect), % at 10 µM | actives 19% (n = 2,300) | AID 2105;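 active means dye signal at least 3 control SD above or below untreated wells in both duplicates, raw fluorescence within 3, either direction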;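 further: percent is based on the flux ratio of peak minus minimum fluorescence over baseline F0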
# CHO-K1 Tl ctr = parental CHO-K1 activity in KCNQ2 potentiator counter-screen; shares compounds with KCNQ2 enhance; activity increase over 3SD of controls, % at 10 µM; parental CHO-K1 cells, FluxOR thallium flux fluorescence; zero = vehicle mean+3SD, 100% = vehicle-minus-blank window; actives 43% (n = 1,200);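 active means signal rise of at least 3 SD above the untreated control mean, in both duplicate wells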;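 further: counter screen of KCNQ2 potentiator hits so any rise reflects channel-independent effects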
# KCNQ1 pot spec = human KCNQ1 counter-target activity of KCNQ2 potentiators. activation over 3SD threshold, % at 10 µM. actives 28% (n = 1,200). shares compounds with KCNQ2 enhance. AID 2283. CHO KCNQ1 stable, FluxOR thallium flux fluorescence; beyond 3SD, as % of vehicle-control signal;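 active means fluorescence ratio rise of at least 3 SD of vehicle wells above their mean, in both replicate wells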
# KCNQ2 pot conf = rat KCNQ2 channel potentiator confirmation; actives 68% (n = 1,200); potentiation, less the hit threshold, % at 10 µM; shares compounds with KCNQ2 enhance; CHO-KCNQ2 cells, FluxOR thallium flux fluorescence;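 active means fluorescence ratio rising 3 SD or more over the vehicle control mean in both replicates, plus primary screen hit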;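 further: peak minus minimum thallium fluorescence divided by baseline after K/Tl stimulus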
# Kir21 spec = mouse Kir2.1 off-target activity of KCNQ2 potentiators. activity over 3SD threshold, % at 10 µM. AID 2345. HEK293 Kir2.1, FluxOR thallium flux fluorescence. actives 2% (n = 1,200). shares compounds with KCNQ2 enhance;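 active means fluorescence ratio rise of at least 3 SD above the vehicle-control mean, seen in both replicates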
# KCNQ2 W236L MoA = potentiates the retigabine-insensitive rat KCNQ2 W236L mutant channel; shares compounds with KCNQ2 enhance; CHO KCNQ2-W236L, automated patch clamp current; current increase over 3SD of negative controls (%), stronger effect = higher value, % at 25 µM; actives 10% (n = 940);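 active means current increase at least 3 SD of the untreated controls above them in both duplicate recordings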
# Hits are given with their value; – = inactive; · = no result shown.
SMILES,KCNQ2 enhance,KCNQ2 inh,Kir21 confirm,HEK293 Tl flux,others
COc1cc(OC)cc(C(=O)Nc2ccc(C(=O)c3ccncc3)cc2)c1,11,–,–,–,CHO-K1 Tl ctr=28;KCNQ1 pot spec=42;KCNQ2 pot conf=20;Kir21 spec=–;KCNQ2 W236L MoA=–
Cn1c(=O)c([N+](=O)[O-])c(NCCCn2ccnc2)c2ccccc21,·,–,·,·,
OCCNCc1cccc(OCc2ccc(Cl)cc2)c1,–,–,–,–,
CSc1nc(C(C)C)ccc1CNC(=O)CC(C)c1ccccc1 (stereo unspecified),30,–,–,–,CHO-K1 Tl ctr=–;KCNQ1 pot spec=35;KCNQ2 pot conf=112;Kir21 spec=–;KCNQ2 W236L MoA=–
CCCCNCc1cc(Br)c(OCc2cccs2)c(OC)c1,·,–,20%,–,
CCn1cnc2c1c(=O)n(Cc1cccc([N+](=O)[O-])c1)c(=O)n2Cc1ccccc1,–,–,·,·,
Cc1ccc(C2CC(C(F)(F)F)n3ncc(C(=O)NCc4ccco4)c3N2)cc1 (stereo unspecified),–,–,·,·,
COC(=O)c1cc(=O)n(Cc2ccc3c(c2)OCO3)c(=Nc2ccc(F)cc2)s1,·,–,·,·,
Cc1ccc(NC(=O)CC2CCCC2)c(Br)c1,16.4,–,–,–,CHO-K1 Tl ctr=–;KCNQ1 pot spec=–;KCNQ2 pot conf=52.4;Kir21 spec=–;KCNQ2 W236L MoA=–
CC(C)c1nnc(NC(=O)c2nc(S(=O)(=O)Cc3ccccc3)ncc2Cl)s1,15,–,–,–,CHO-K1 Tl ctr=23;KCNQ1 pot spec=–;KCNQ2 pot conf=94;Kir21 spec=–;KCNQ2 W236L MoA=29%
COc1ccc(C2C(C#N)=C(/N=C/N3CCN(C)CC3)OC3=C2C(=O)CC(C)(C)C3)cc1OC (stereo unspecified),–,–,·,·,
CCOc1ccc(Oc2ccccc2NC(=O)CN2C(=O)NC3(CCCC3)C2=O)cc1,5.93,–,–,–,CHO-K1 Tl ctr=–;KCNQ1 pot spec=–;KCNQ2 pot conf=26.0;Kir21 spec=–;KCNQ2 W236L MoA=–
CCOC(=O)c1ccccc1NC(=O)COC(=O)CSc1ccccc1,–,–,·,·,
CCOC(=O)c1c(SCC(=O)Nc2nccs2)nc(C)c(C)c1C,·,–,·,·,
COc1ccccc1NC(=O)NC1(C(=O)NCC2CCCO2)CCCCC1 (stereo unspecified),–,–,·,·,
COc1ccc(N2CC(C(=O)N(C)CC(=O)Nc3ccc(Cl)c(C(F)(F)F)c3)CC2=O)c(OC)c1 (stereo unspecified),–,–,·,·,
O=C(CN1CCN(c2ccccn2)CC1)Nc1cccc(F)c1,–,–,·,·,
Cc1cc(C)c(NC(=O)C2C3/C=C\CCCCC32)c(C)c1 (stereo unspecified),12,–,–,–,CHO-K1 Tl ctr=–;KCNQ1 pot spec=–;KCNQ2 pot conf=56;Kir21 spec=–;KCNQ2 W236L MoA=–
O=c1cc(N2CCCCC2)c(-c2ccccc2)nn1Cc1ccccc1Cl,·,–,·,·,
NC(=O)C1=C[C@@H](C2CCCCC2)C[C@@H](OCc2ccc(CO)cc2)O1,–,–,52%,–,
CN(Cc1ccc(C#CCCO)cc1)CC1CCCN(CCc2ccc(Cl)cc2)C1 (stereo unspecified),·,–,40%,–,
CC1(C)CC(=O)C(C(c2ccco2)C2C(=O)CC(C)(C)CC2=O)C(=O)C1,9.8,–,–,74%,CHO-K1 Tl ctr=–;KCNQ1 pot spec=–;KCNQ2 pot conf=40;Kir21 spec=–;KCNQ2 W236L MoA=–
CCC(=O)N(Cc1ccco1)c1nc(-c2ccc(OC)cc2)cs1,·,–,·,·,
COc1ccccc1CNCc1cccc(Oc2ccccc2)c1,–,–,–,–,
O=C(/C=C/c1ccccc1)NCc1ccc2c(c1)OCO2,–,–,·,·,
SMILES,KCNQ2 enhance,KCNQ2 inh,Kir21 confirm,HEK293 Tl flux,others
Cc1cc(C(=O)N2CCN(Cc3ccc4c(c3)OCO4)CC2)cs1,·,–,·,·,
CCc1noc(C)c1C(=O)N1CCCC(N2CCN(c3cccc(Cl)c3)CC2)C1 (stereo unspecified),–,–,·,·,
COCC(=O)N1CCC(Oc2ccc(C(=O)NC(C)c3nc(C)sc3C)cc2)CC1 (stereo unspecified),·,–,·,·,
CCOC(=O)c1c(NC(=O)CCNCc2ccco2)sc2c1CCC2,·,–,28.0%,–,
Cc1ccccc1NC(=S)N(CCN1CCOCC1)Cc1ccccc1F,·,–,·,·,
Cc1cc2nc(CSc3ccccc3)cc(=O)n2[nH]1,·,–,·,·,
CC(C)c1ccc(NC(=O)C2CC3CCC2C3)cc1 (stereo unspecified),26,–,–,–,CHO-K1 Tl ctr=30;KCNQ1 pot spec=–;KCNQ2 pot conf=66;Kir21 spec=–;KCNQ2 W236L MoA=–
Cc1nnc(NC(=O)C2CSC3(C)CCC(=O)N23)s1 (stereo unspecified),–,–,·,·,
CC1CCN(CC(O)CN2c3ccccc3Sc3ccccc32)CC1 (stereo unspecified),·,–,·,·,
CCOC(=O)c1nn2c(C(F)(F)F)cc(-c3ccc(OC)cc3)nc2c1Br,–,–,·,·,
FC(F)(F)c1nnc(Nc2ccc(Cl)cc2)s1,–,–,·,·,
CCOC(=O)C1CCN(C(=O)c2ccccc2NC(=O)C2=C(C)OCCS2)CC1,–,–,·,·,
Cc1cc(C)c2c(=O)n(CC(=O)NCCCN3CCOCC3)sc2n1,–,–,·,·,
Oc1ccc(N=Nc2ccc3c(c2)OCCO3)c2ncccc12,12,–,–,–,CHO-K1 Tl ctr=2.9;KCNQ1 pot spec=–;KCNQ2 pot conf=–;Kir21 spec=–
Cc1cccc(C)c1NC(=O)C1CC2CCC1C2 (stereo unspecified),6.19,–,–,–,CHO-K1 Tl ctr=2.9;KCNQ1 pot spec=33.7;KCNQ2 pot conf=–;Kir21 spec=–;KCNQ2 W236L MoA=–
Cc1cccc(C)c1NC(=S)N(CCCN1CCOCC1)Cc1cccnc1,·,–,·,·,
C/C(=N\Nc1nc2ccccc2[nH]1)c1ccc(C)o1,–,–,·,·,
Clc1cccc(CN2CCC(Cc3ccccc3)CC2)c1,·,–,71%,–,
O=C(OC(C(=O)NC1CCCCC1)c1ccccc1F)c1ccco1 (stereo unspecified),·,–,·,·,
CCCc1nc2ccccc2c(C(=O)OCC(=O)NCc2ccc3c(c2)OCO3)c1CC,·,–,·,·,
O=C(CCc1ccccc1)NNC(=O)COc1ccccc1Cl,–,–,·,·,
Cc1ccccc1CSCc1nc2ccccc2[nH]1,·,–,·,·,
O=C(O)CCNC(=O)CCCn1nnc2ccccc2c1=O,–,–,·,·,
CC(C)C(NC(=O)c1ccc(Cl)cc1)C(=O)NCC1CCCO1 (stereo unspecified),–,–,·,·,
O=C(Nc1cc(C(F)(F)F)ccc1N1CCCC1)C1=COCCO1,·,–,·,·,
CCOC(=O)CNC(=O)c1ccc(Br)s1,·,–,·,·,
CSc1nnc(-c2sccc2OCc2ccccc2)n1C,·,–,·,·,
CCN(CC)S(=O)(=O)c1cccc(-c2nnc(-c3ccc(C)cc3)o2)c1,·,–,·,·,
O=C(CCC(=O)Nc1cccnc1)Nc1cccnc1,·,–,·,·,

# Bioassay records from PubChem BioAssay.
